From PubChem BioAssay (Tox21) come the findings set out here.

Records with an inconclusive call do not appear. Active and inactive are the calls of the source. Calls follow the shape of the full dose curve.
% is scaled to controls: 0 for no effect and ±100 for the full control effect.

The test deals with Thyrotropin receptor (Homo sapiens) (UniProt P16473). In words: qHTS assay to identify small molecule agonists of the thyroid stimulating hormone receptor (TSHR) signaling pathway (AID 1224843). Also: nearly all actives have a fitted effect of over 45% in size. The settings on record: TSHR-HEK293 cells, cAMP HTRF, agonist mode, 30 min; series mostly up to 92.4 µM; activation: at the top concentration. The source says: National Center for Advancing Translational Sciences [NCATS]
Chain of Thyrotropin receptor (Homo sapiens) (P16473 whole entry, looked up): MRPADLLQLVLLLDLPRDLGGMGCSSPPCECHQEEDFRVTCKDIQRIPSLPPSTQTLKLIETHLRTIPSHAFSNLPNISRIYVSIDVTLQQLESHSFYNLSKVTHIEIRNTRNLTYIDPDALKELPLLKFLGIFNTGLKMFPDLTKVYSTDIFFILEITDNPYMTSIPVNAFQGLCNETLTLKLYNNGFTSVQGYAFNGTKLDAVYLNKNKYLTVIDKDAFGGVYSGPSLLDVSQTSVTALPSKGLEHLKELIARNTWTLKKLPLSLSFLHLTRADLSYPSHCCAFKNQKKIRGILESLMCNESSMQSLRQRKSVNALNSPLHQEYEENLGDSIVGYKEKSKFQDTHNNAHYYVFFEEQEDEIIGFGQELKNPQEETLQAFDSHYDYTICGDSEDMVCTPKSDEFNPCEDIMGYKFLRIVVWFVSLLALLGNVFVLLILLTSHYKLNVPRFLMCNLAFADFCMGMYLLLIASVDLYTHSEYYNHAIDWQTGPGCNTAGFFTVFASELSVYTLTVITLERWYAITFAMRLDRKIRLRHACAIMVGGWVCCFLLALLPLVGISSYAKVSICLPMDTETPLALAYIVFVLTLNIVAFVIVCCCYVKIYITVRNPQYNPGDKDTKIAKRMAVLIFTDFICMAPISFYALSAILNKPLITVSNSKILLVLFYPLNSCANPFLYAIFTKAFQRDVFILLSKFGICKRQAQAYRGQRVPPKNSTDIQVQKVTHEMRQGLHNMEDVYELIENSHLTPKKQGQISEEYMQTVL
NIH Chemical Genomics Center [NCGC]
U.S. Environmental Protection Agency [EPA]
National Institutes of Environmental Health Sciences [NIEHS]
National Toxicology Program [NTP]
U.S. Food and Drug Administration [FDA]
TSHR is the receptor for thyrotropin (thyroid stimulating hormone or TSH), a member of the glycoprotein hormone family. TSH is released by the anterior pituitary gland and is the main regulator of thyroid gland growth and development. Upon binding circulating thyrotropin, a G-protein signal cascade activates adenylyl cyclase and […] cAMP concentration is increased. cAMP is a key second messenger involved extensively in cellular signal transduction pathways associated with the majority of G-protein coupled receptors (GPCRs). The activation of these GPCRs by neurotransmitters, lipids, nucleotides, peptides and hormones results in the activation or the inhibition of plasma membrane-bound adenylate cyclase through heterotrimeric G-proteins. A cell-based TSHR assay was used to screen the Tox21 10K library for compounds that can modulate TSHR in agonist mode.
Tox21 Assay Protocol Summary:
TSHR-Hek293 cells were dispensed at 800 cells/4uL/well in 1536-well white plates using a Multidrop dispenser. […] The plates were incubated at room temperature for 30 min. 2.5 ul/well of cAMP-d2 and 2.5ul/well of anti-cAMP-cryptate was added respectively into the assay plates using a Flying Reagent Dispenser. After 1 hr incubation at room temperature, the fluorescence intensity in the plates was measured using an Envision plate reader. Each test compound was measured at 15 concentrations and in triplicates.
On the technique in general: Quantitative high-throughput screening tests each substance at several concentrations.
For `COc1c2occc2c(OC)c2c(=O)cc(C)oc12`, the “activation” value was 7.55% [at 42.5 µM] (inactive).
For the molecule `CCCSSCCC`, the “activation” value is -1.62% (inactive).
Consider `O=C1NC(c2ccccc2)(c2ccccc2)C(=O)N1COP(=O)(O)O`, for which the “activation” value is 2.36% [at 42.5 µM] (inactive).
As to `OCC1CCC(CO)CC1` (stereo not given), the “activation” value was 2.55% (inactive).
For `N[C@@H](Cc1ccc(O)cc1)C(=O)O` the value was 8.55% [at 8.39 µM] (inactive).
Next, `CCOC(CN1CCN(CC(C)C(=O)c2ccccc2)CC1)c1ccccc1` (stereo not given): -4.32% [at 19 µM] (inactive); `CC(O)CC(C)O` (stereo not given): -5.06% (inactive); `COC(=O)/C=C\C(=O)O`: 7.19% (inactive).
Take `CCC/C=C(\C=O)CC`: the “activation” value is -9.73% (inactive).
`CN1CCOC(c2ccccc2)c2ccccc2C1` (stereo not given): the “activation” value is -2.29% [at 42.5 µM] (inactive).
As for `CO[C@@]1(NC(=O)Cc2cccs2)C(=O)N2C(C(=O)O)=C(COC(N)=O)CS[C@@H]21`, the “activation” value was 1.27% [at 42.5 µM] (inactive).
With `CC(C)[C@H]1CC[C@H](C)C[C@@H]1O`, the “activation” value was 6.72% (inactive).
For `Cn1c(=O)c2c(ncn2CCO)n(C)c1=O`, the “activation” value was -2.78% [at 42.5 µM] (inactive).
Next, `CC1(C)Cc2cccc(N)c2O1`: -4.75% (inactive).
Consider `Cc1ccc2c(c1)C(=O)c1ccccc1C2=O`, for which the “activation” value is -1.32% (inactive).
As to `CC(C)Cn1cnc2c1c(=O)n(C)c(=O)n2C`, the “activation” value is 13.5% [at 42.5 µM] (inactive).
For the molecule `CC(C)=CCC[C@@](C)(O)[C@H]1CC=C(C)CC1`, the “activation” value was 2.7% [at 42.5 µM] (inactive).
For the molecule `CC(C)NCC(O)c1ccc2ccccc2c1` (stereo not given), the “activation” value was -3.6% [at 42.5 µM] (inactive).
In the case of `C/C(CC(C)C)=N\O`, the “activation” value was -2.01% (inactive).
Next, `CC1CCc2c(N3CCC(O)CC3)c(F)cc3c(=O)c(C(=O)O)cn1c23` (stereo not given): -11.7% [at 42.5 µM] (inactive); `CCC(C)OC(C)CC` (stereo not given): 5.01% (inactive); `N#Cc1cscn1`: 0.692% (inactive).
Take `CCCCCCCCCCOC(C)=O`: the “activation” value is -3.8% (inactive).
`CCN(CC)CCN`: the “activation” value is -2.02% [at 42.5 µM] (inactive).
In the case of `CCCC(=O)Nc1ccc(OCC(O)CNC(C)C)c(C(C)=O)c1` (stereo not given), the “activation” value is -0.112% [at 42.5 µM] (inactive).
For `Cc1c(Cl)cccc1Cl` the value was 11.2% (inactive); for `CCCC(=O)OC/C=C(\C)CCC=C(C)C`, 3.53% (inactive); for `Cc1cc(C)c(C(=O)O)c(C)c1`, 0.0606% (inactive).
Turning to `CC1=C(O)C(=O)C(C)O1` (stereo not given), the “activation” value was -2.25% (inactive).
`O=C(CCCCC(=O)Nc1c(I)cc(I)c(C(=O)O)c1I)Nc1c(I)cc(I)c(C(=O)O)c1I`: the “activation” value was -4.75% [at 42.5 µM] (inactive).
Next, `CC(C)CCOC(=O)c1ccccc1`: 6.69% (inactive); `CCCC(CC)c1ccccc1` (stereo not given): 3.29% (inactive).
Consider `C=CCCCC`, for which the “activation” value was 7.23% (inactive).
On to `CCCCCC(C)O` (stereo not given), for which the “activation” value is 2.52% (inactive).
Next, `COc1ccc2c(c1)c1c3n2CCN(C)C3=NCC1`: -11.7% [at 42.5 µM] (inactive).
In the case of `O=C(CCCl)NCCc1ccccc1`, the “activation” value is -7.9% [at 42.5 µM] (inactive).
For `Cn1c(=O)c2[nH]c(Br)nc2n(C)c1=O`, the “activation” value was 0.817% [at 42.5 µM] (inactive).
Next, `CC(C)OC(=O)OCOP(=O)(CO[C@H](C)Cn1cnc2c(N)ncnc21)OCOC(=O)OC(C)C`: -0.397% [at 42.5 µM] (inactive).
Turning to `CN(C)CCCCl`, the “activation” value was 7.09% (inactive).
For `C=Cc1ccc(C(C)(C)C)cc1` the value was 4.46% (inactive).
